Results published in PubChem BioAssay AID949 (Emory University Molecular Libraries Screening Center, 2007).
Some of the results follow. Calls of active or inactive are those of the source.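 How the source made its calls: active means yeast growth recovered at 30 hours, either rising with dose fitted slope above 0.001 or with average optical density gain above 0.07 (some results past the limit were not filed as active); inactive means growth falling with dose or no effect.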

Test: concentration-response growth rescue in JHY4D yeast depleted of SDO1, OD600, diseases with bone marrow failure (AID 949);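 on OD recovery: gain in OD600 from 0 h to 30 h averaged across all seven doses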
Conditions: S. cerevisiae JHY4D (SDO1-depleted) growth rescue, OD600, 30 h, efflux-deficient strain, SNQ2 and PDR5 mutated; OD recovery: stronger effect = higher value; dose-response slope: measured here: 30 h OD slope vs dose

| Compound | OD recovery | dose-response slope |
| --- | --- | --- |
| COc1cccc(-c2nnc(NC(=O)c3ccc(S(=O)(=O)N(CC(C)C)CC(C)C)cc3)o2)c1 | 0.0821 (active) | -0.000585 |
| O=C(COC(=O)/C=C/c1cccc(Cl)c1)NCCc1ccccc1 | 0.091 (active) | -0.000894 |
| CC(=O)Nc1ccc(S(=O)(=O)NCCc2ccccc2)cc1 | 0.0591 (inactive) | 0.00092 |
| COc1cc(OC)nc(S(C)(=O)=O)n1 | 0.0647 (inactive) | 0.000101 |
| CS(=O)(=O)Nc1ccc(C(=O)N2CCCC2)cc1 | 0.0956 (active) | 0.000226 |
| COc1ccc(CNC(=O)c2c(C)cc(=O)oc2C)cc1OC | 0.0773 (active) | 0.000182 |
| COc1ccc(/C(C)=N/NC(=O)CCC(=O)Nc2ccc(Cl)cc2Cl)c(OC)c1 | 0.11 (active) | 0.000741 |
| CCOc1cccc2c1OC1(CCCCC1)N1N=C(c3cccnc3)CC21 (configuration not stated) | 0.0606 (inactive) | -0.000222 |
| COc1ccc(OCC(=O)NNC(=O)c2ccc(-c3ccccc3)cc2)cc1 | 0.0649 (inactive) | -0.000252 |
| CC(C)OC(=O)c1c(NC(=O)c2ccco2)sc2c1CCCC2 | 0.0368 (inactive) | 0.000949 |
| Cc1[nH]c2ccccc2c1C(=O)CSCC(=O)O | 0.11 (active) | -0.000672 |
| Cc1oc2nc(SCC(=O)NCc3cccnc3)nc(N)c2c1C | 0.0937 (active) | 0.000887 |
| COc1ccc(-c2nnco2)cc1OC | 0.0477 (inactive) | 0.000454 |
| O=S(=O)(/N=C(/Nc1ccccn1)c1ccccc1)c1ccc(Cl)cc1 | 0.0469 (inactive) | 0.000638 |
| O=C(CSc1nc(-c2ccco2)cc(C(F)(F)F)n1)NCc1cccs1 | 0.072 (active) | 0.00107 |
| CN(C)c1ccc(Nc2c3c4c(cccc4n(C)c2=O)C(=O)c2ccccc2-3)cc1 | 0.0269 (inactive) | -0.000458 |
